# Laboratory results reported in the OligoGym collection.
# What was measured:
# Assay in all cases: pooled miR-30 sensor sort-seq; sequence = guide strand
# Settings in all cases: shRNA
# ODF3L1 = molecular target: ODF3L1
# OTP = molecular target: OTP
# P2RY6 = molecular target: P2RY6
# PARP11 = molecular target: PARP11
# PCSK5 = molecular target: PCSK5
# PGBD3 = molecular target: PGBD3
# PFKFB4 = molecular target: PFKFB4
# PGD = molecular target: PGD
# PEX11G = molecular target: PEX11G
# PGLYRP2 = molecular target: PGLYRP2
# PION = molecular target: PION
# PML = molecular target: PML
# POLR3B = molecular target: POLR3B
# PPIP5K1 = molecular target: PPIP5K1
# PQLC1 = molecular target: PQLC1
# PRODH2 = molecular target: PRODH2
# PRM2 = molecular target: PRM2
# PRKX = molecular target: PRKX
# PROC = molecular target: PROC
# PRKAR1B = molecular target: PRKAR1B
# PRR5 = molecular target: PRR5
# PRR3 = molecular target: PRR3
# PRRX2 = molecular target: PRRX2
# PRPS2 = molecular target: PRPS2
# PRSS27 = molecular target: PRSS27
# Further: reference of the scale not given here.
sequence,measurement,setting,value
TCATGATCTATGTAGCCCGTGC,sensor-assay potency score (higher = more potent),ODF3L1,-0.361
TTGACCAGTATGTAACAAGAAT,sensor-assay potency score (higher = more potent),OTP,-1.1
AGTTGCTTGAAGTTCTCGCGGT,sensor-assay potency score (higher = more potent),P2RY6,-0.308
TAGCGCTGGAAGCTGATGCAGG,sensor-assay potency score (higher = more potent),P2RY6,-0.775
TTGCGATCCATCGTCTTCCCAA,sensor-assay potency score (higher = more potent),PARP11,-0.797
TAGTGCAAACAGTCATTGCAGT,sensor-assay potency score (higher = more potent),PCSK5,-0.552
TGCATTGTCAGCAACATGCAAA,sensor-assay potency score (higher = more potent),PGBD3,-1.12
TAGACTCTTGGCAAACTCCCTG,sensor-assay potency score (higher = more potent),PFKFB4,0.333
TTCACTGTGAGAGCAGGCCTGA,sensor-assay potency score (higher = more potent),PFKFB4,-0.707
TTTCTTTAAAGCTACATCTGAT,sensor-assay potency score (higher = more potent),PGBD3,-0.534
TTTTGGTCACTGATGAACTGGG,sensor-assay potency score (higher = more potent),PFKFB4,-0.438
TTGAGCGTAAGAGATGATCTTG,sensor-assay potency score (higher = more potent),PGD,0.0723
TAGGAATACACTTCTAATGATG,sensor-assay potency score (higher = more potent),PGD,-1.08
TTTTCTTTAAAGCTACATCTGA,sensor-assay potency score (higher = more potent),PGBD3,-0.486
AACTTTGTCAATGTGATCCTTT,sensor-assay potency score (higher = more potent),PGBD3,0.355
TAAAGCTACATCTGATTCCAGT,sensor-assay potency score (higher = more potent),PGBD3,-0.329
TCATCTAGCGACTCGTAGGAGT,sensor-assay potency score (higher = more potent),PFKFB4,-0.615
TTGGTGTGGATAAACTGCCCTG,sensor-assay potency score (higher = more potent),PGD,-0.35
CAGAACTCCACCAACCAGCTGG,sensor-assay potency score (higher = more potent),PEX11G,-1.04
TTGAGGTCTCGGCACCGTCTTG,sensor-assay potency score (higher = more potent),PGD,-1.68
TTTCCTTTCACATTGTAGGGTT,sensor-assay potency score (higher = more potent),PFKFB4,0.667
TTTCCTAGGAATACACTTCTAA,sensor-assay potency score (higher = more potent),PGD,0.166
TTCATCAGGAGAGTCATCTTTA,sensor-assay potency score (higher = more potent),PGBD3,0.38
TAGGTCTTGACCACGTCCCGGC,sensor-assay potency score (higher = more potent),PFKFB4,-0.311
TAGTGTAGACAAACATGGCCAG,sensor-assay potency score (higher = more potent),PEX11G,-0.684
TTTCACACTTCACAAAGCCAAC,sensor-assay potency score (higher = more potent),PFKFB4,-1.28
TTAAAGATGGTCGCTCTCCGTT,sensor-assay potency score (higher = more potent),PFKFB4,-0.54
TTTGGTGGTGCTGTAACTCTAC,sensor-assay potency score (higher = more potent),PGBD3,0.653
TCAACTTTGGAGACAGTCCTAT,sensor-assay potency score (higher = more potent),PGD,-0.343
TATCGAGTCAGCTTCTTGGAGA,sensor-assay potency score (higher = more potent),PFKFB4,-0.636
TGACTTAAAGAAGTCGTCCAGT,sensor-assay potency score (higher = more potent),PGD,-0.436
TTTGGAACAAATTTCATGCATC,sensor-assay potency score (higher = more potent),PGBD3,-0.293
TTGTGTTCTTATGACATTCAGC,sensor-assay potency score (higher = more potent),PGBD3,-0.605
TTTCTTATCACCATCAAACTGG,sensor-assay potency score (higher = more potent),PGD,-0.51
TGGACACCACCAACAGACGTGT,sensor-assay potency score (higher = more potent),PEX11G,-1.09
TCAAGTGACTCTTAGCAGCAGG,sensor-assay potency score (higher = more potent),PFKFB4,-0.462
TTCAGAGATGATAAGCACCGAG,sensor-assay potency score (higher = more potent),PGD,-0.0452
TTCATTTGGAACAAATTTCATG,sensor-assay potency score (higher = more potent),PGBD3,-0.714
TTCCCTAGGACGGAGACACAGC,sensor-assay potency score (higher = more potent),PEX11G,-1.05
TACGCTTCTGAGGTCTTCCTTT,sensor-assay potency score (higher = more potent),PGBD3,-0.455
TAGGAGGTTCTGAAGTTCCGGG,sensor-assay potency score (higher = more potent),PGD,-0.239
TAAACGTAGATGGAACTTCATC,sensor-assay potency score (higher = more potent),PGBD3,-1.36
TAGCAATCCGAGTAGGATCCAG,sensor-assay potency score (higher = more potent),PGLYRP2,-0.509
TTGATATAGGACAGGTCCCTAT,sensor-assay potency score (higher = more potent),PFKFB4,-1.32
TTTGTAGGTCTTGACCACGTCC,sensor-assay potency score (higher = more potent),PFKFB4,-0.178
TTCTGCCGTCGGAAGTTGCTGC,sensor-assay potency score (higher = more potent),PGLYRP2,-0.417
TTGAACATTAAGTAGGTGGAAG,sensor-assay potency score (higher = more potent),PION,-0.626
TAGACTGAACTAAACTTGCAGC,sensor-assay potency score (higher = more potent),PION,-0.224
TACAGCTGCATCTTTCCCCTGG,sensor-assay potency score (higher = more potent),PML,0.227
TTACATTGAAGCTTTCTTCAAC,sensor-assay potency score (higher = more potent),POLR3B,0.0741
TAAAGCATGATGACAATCTGGG,sensor-assay potency score (higher = more potent),PPIP5K1,0.285
TAGTCCGAGAAGCTGCTCCACT,sensor-assay potency score (higher = more potent),PQLC1,-0.969
AAAATTGGAAACGCTGTAGTGT,sensor-assay potency score (higher = more potent),PRODH2,-0.189
TTGCGCCTTCTGCAGGAGCGAT,sensor-assay potency score (higher = more potent),PRM2,-1.7
TCATGTTTCCTAATCGCCTTGT,sensor-assay potency score (higher = more potent),PRKX,0.781
AAGTTGAGGACGAAGGTGCGGT,sensor-assay potency score (higher = more potent),PROC,-0.189
TTGCTCTTGCCCATGCAACTGC,sensor-assay potency score (higher = more potent),PRM2,-0.57
TTGAAAATACGGTTCTCACGTT,sensor-assay potency score (higher = more potent),PRODH2,-0.536
TGACTTTGGTGTAAACGCCGTA,sensor-assay potency score (higher = more potent),PROC,-0.165
TTCTCTTAACTTCCAGCTGGGG,sensor-assay potency score (higher = more potent),PRM2,-0.773
ATTGAGGAAGCTCACCTCGCGC,sensor-assay potency score (higher = more potent),PROC,-1.35
TAGACCTCGACGTGCTCCGGGC,sensor-assay potency score (higher = more potent),PRM2,-1
TTTTTCTTAATTTCCAGCTGGG,sensor-assay potency score (higher = more potent),PRM2,0.485
TTGGCGAACCCAAAGTCCGTGA,sensor-assay potency score (higher = more potent),PRKX,-0.61
TTTCCTAATCGCCTTGTTCTGT,sensor-assay potency score (higher = more potent),PRKX,-0.676
ATTGTGTACGTGTTGCTCCTGC,sensor-assay potency score (higher = more potent),PRKX,0.0637
TTGCCCATGCAACTGCTGCCTG,sensor-assay potency score (higher = more potent),PRM2,-0.795
TTCTCTGGCTTCAAGTCCCTGT,sensor-assay potency score (higher = more potent),PRKX,-0.5
TAGCTGAAGAGCTCGCCGCCCG,sensor-assay potency score (higher = more potent),PRKX,-0.771
TCGAGAGCAGTGTCTGCGCCTA,sensor-assay potency score (higher = more potent),PRM2,-0.978
TTGGAGTGCAGGTACTCGATGG,sensor-assay potency score (higher = more potent),PRKX,-0.357
TTTGGTGTAAACGCCGTAGTTG,sensor-assay potency score (higher = more potent),PROC,-0.456
TTTCTCTTAACTTCCAGCTGGG,sensor-assay potency score (higher = more potent),PRM2,0.205
TGCCTGTACACCTCGTGCGAGC,sensor-assay potency score (higher = more potent),PRM2,-1.54
TATAGTGAGACTGGCCATGGGT,sensor-assay potency score (higher = more potent),PRM2,-0.496
TTCTCAGACACCATGTTGCTCA,sensor-assay potency score (higher = more potent),PROC,0.141
TTTGCGGATCCGCAGCACCTGG,sensor-assay potency score (higher = more potent),PROC,-1.65
TAGTGTTATTGAATACATTTGA,sensor-assay potency score (higher = more potent),PRODH2,-0.549
TCGCCTTGTTCTGTCAACCACG,sensor-assay potency score (higher = more potent),PRKX,-0.962
TCCATCTTCAAACTGGACGGGC,sensor-assay potency score (higher = more potent),PRKAR1B,-0.749
TTCCTAATCGCCTTGTTCTGTC,sensor-assay potency score (higher = more potent),PRKX,-0.396
TTAATGAGGTCTTTTACATGGA,sensor-assay potency score (higher = more potent),PRKX,-0.298
TCGCTGCTGGAGAACACTGAGT,sensor-assay potency score (higher = more potent),PROC,-1.33
TTCGAGAGCAGTGTCTGCGCCT,sensor-assay potency score (higher = more potent),PRM2,-0.241
TAATGAGGTCTTTTACATGGAA,sensor-assay potency score (higher = more potent),PRKX,-0.747
TTGGTGTAAACGCCGTAGTTGT,sensor-assay potency score (higher = more potent),PROC,-1.16
TTCATGTTTCCTAATCGCCTTG,sensor-assay potency score (higher = more potent),PRKX,-0.603
TTCCTGGTTCTGCAGCCTCTGC,sensor-assay potency score (higher = more potent),PRM2,-1.75
ATGTTGCTCATGACCTCGCTGC,sensor-assay potency score (higher = more potent),PROC,-0.588
TTGCTCATGACCTCGCTGCACT,sensor-assay potency score (higher = more potent),PROC,-0.963
TTGTCGGTGGTGCTCTTGCTGT,sensor-assay potency score (higher = more potent),PROC,-1.32
TCATTGTCGGTGGTGCTCTTGC,sensor-assay potency score (higher = more potent),PROC,-0.681
TCACTGAAGAAGAAGTCCCAGG,sensor-assay potency score (higher = more potent),PRR5,-0.956
TTCTTGATAAGAGACCAGCTTT,sensor-assay potency score (higher = more potent),PRR3,-0.745
TCCTTGTGAAAGCTTCCCCTGG,sensor-assay potency score (higher = more potent),PRR3,-1.31
TTTTCTATTGCTGTCCACCCAG,sensor-assay potency score (higher = more potent),PRRX2,-0.328
TTTTTGGCAAAATGTCGGCAGA,sensor-assay potency score (higher = more potent),PRR3,-1.27
TCGTGGGGTACAGTCTGCTGGG,sensor-assay potency score (higher = more potent),PRR5,-0.767
TTGATAAGAGACCAGCTTTTGA,sensor-assay potency score (higher = more potent),PRR3,-1.38
TAGTCCTCAGTCACGCCCCTGG,sensor-assay potency score (higher = more potent),PRR5,-0.743
TTTCTATTGCTGTCCACCCAGG,sensor-assay potency score (higher = more potent),PRRX2,-1.08
ATCCTCTAGCTTCACACTGAGG,sensor-assay potency score (higher = more potent),PRR5,-1.85
TGGTCCACCAGGTTCTCCGGGC,sensor-assay potency score (higher = more potent),PRR5,-0.928
TTGTCGTTAATTTCCCCGCAGC,sensor-assay potency score (higher = more potent),PRPS2,-0.905
TAGCTTCACACTGAGGGTGATG,sensor-assay potency score (higher = more potent),PRR5,-1.08
ATCTCCGACACAGAGTGCCTGC,sensor-assay potency score (higher = more potent),PRR5,-0.984
TAGGGGGACGAGGCTGTCCAGG,sensor-assay potency score (higher = more potent),PRRX2,-1.31
TTCCTGCGGAACTTGGCGCGGC,sensor-assay potency score (higher = more potent),PRRX2,-0.664
TCGCTGAGGTTGACGCGCCGGG,sensor-assay potency score (higher = more potent),PRRX2,-1
ATAATCTGGACTCAGGGCGGTG,sensor-assay potency score (higher = more potent),PRRX2,-1.16
TAGGAAGTAACTCTGCACCAGT,sensor-assay potency score (higher = more potent),PRR3,-0.0951
TTCAGAATCCGAGTCCACGGAC,sensor-assay potency score (higher = more potent),PRR5,-1.2
TTGTGGATGCTGTTCCAGGTGG,sensor-assay potency score (higher = more potent),PRR5,-1.05
TAGGACTTGAGCAGCGAGGCAG,sensor-assay potency score (higher = more potent),PRRX2,-0.751
TCAGTGGTCCCCTTGATCCTGG,sensor-assay potency score (higher = more potent),PRR3,-0.862
TTGTCTTCCATAACCTGGGGGT,sensor-assay potency score (higher = more potent),PRR3,-0.114
TCGAGGGTTTCTCTGTTCCTTG,sensor-assay potency score (higher = more potent),PRR3,-0.785
TGTTGTAGCTCTTGGAGCGCAC,sensor-assay potency score (higher = more potent),PRR5,-0.639
TCTAGCTTCACACTGAGGGTGA,sensor-assay potency score (higher = more potent),PRR5,0.389
TAATTGGTGAAGGGCACTGGTG,sensor-assay potency score (higher = more potent),PRSS27,-1.57
